Measurements from PubChem BioAssay (NCATS).
Several values for one entry are separate records, joined by “and”; a condition that tells them apart may be missing. Equal values may be shown once. Results filed as inconclusive are left out. Activity calls are given as the source filed them. Unless noted, calls follow the shape of the dose curve; as a rule, active = well fitted curve in the direction sought with a large enough effect; inconclusive = small, poorly fitted or top-dose-only effect, or another doubt; inactive = no such curve, though single readings can be large; an effect the other way counts as inactive or inconclusive.

What was measured:
[1] = Cell Viability - HepG2 (AID 433; calls by dose curve;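 also: potency is read from the fitted curve at half-maximal effect; potency for ATP loss meaning cytotoxicity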); conditions: qHTS
In short: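 In this qHTS format, a 40 h, 37 °C compound incubation of HepG2 cells in complete medium precedes a 20 min CellTiter-Glo step at room temperature. Tamoxifen and doxorubicin serve as positive controls; Hill-equation fits yield AC50.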

[2] = Cell Viability - NIH 3T3 (AID 541); conditions: NIH 3T3 cell viability, qHTS; activity change, negative = cytotoxicity: at 92.2 µM (top of the series);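 also: plate controls were DMSO alone for no effect and tamoxifen positive control for full effect; nearly all actives have a fitted effect of over 25% in size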
In short: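 NIH 3T3 mouse embryo fibroblasts (1000 cells/well) were plated in complete medium and treated with compound for 40 hr at 37 °C. Viability was read as intracellular ATP by CellTiter-Glo luminescence; AC50 values came from Hill-equation fits of concentration-response data.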

[3] = Cell Viability - HUV-EC-C (AID 542); also: % is scaled to controls: 0 for no effect and ±100 for the full control effect; nearly all actives have a fitted effect of over 35% in size
In short: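 HUV-EC-C normal human vascular endothelial cells, 1000 cells/well, pre-incubated 5 hr at 37 °C, then exposed to compounds for 40 hr at 37 °C in complete medium. Viability measured as intracellular ATP by CellTiter-Glo luminescence; AC50 from Hill fits.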

[4] = Cell Viability - Renal Proximal Tubule (AID 545); conditions: renal proximal tubule cells viability, at 91.7 µM (top of the series);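 also: 0% = DMSO only and -100% = 100 µM tamoxifen; nearly all actives have a fitted effect of over 40% in size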
In short: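 In this qHTS format, normal rat kidney-derived proximal tubule cells in complete culture medium receive compound titrations, then sit 40 hours at 37 °C before luciferase-based ATP quantitation; potency is reported as AC50 from concentration-response curves.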

[5] = Cell Viability - Mesenchymal (AID 546);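 also: cells exposed to compound for 40 hours before reading; 0% = DMSO only and -100% = 100 µM tamoxifen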
In short: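 AC50 values reflect the drop in intracellular ATP in a human kidney mesenchymal line derived from normal glomeruli. Treatment lasts 40 hr at 37 °C in complete medium, and the signal comes from CellTiter-Glo luminescence.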

[6] = Cellular Toxicity (caspase-3) HepG2 (AID 654);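 also: cells exposed to compound for 16 hours before reading; 0% = DMSO alone and 100% = caspase signal from 100 µM tamoxifen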
In short: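 HepG2 cells (1500/well) in complete medium were treated with compounds for 16 hr at 37 °C. Caspase-3/7 activity was then read as luminescence from peptide-aminoluciferin cleavage. AC50 came from Hill fits, normalized to DMSO and 100 uM tamoxifen.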

[7] = Cellular Toxicity (caspase-3) HUV-EC-C (AID 656);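 also: 0% = DMSO basal and 100% = 100 µM tamoxifen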
In short: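 Concentration-dependent caspase 3/7 induction was assessed in HUV-EC-C cells exposed for 16 hours. Data scaled between DMSO and tamoxifen (100 uM) controls.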

[8] = Cellular Toxicity (caspase-3) BJ (AID 658)
In short: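 Readout: Caspase-Glo 3/7 luminescence increase in BJ cells after 16 hr treatment at 37 °C. Staurosporine and tamoxifen served as positive controls; AC50 values came from Hill modelling of data normalized to DMSO and 10 uM staurosporine.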

[9] = Cellular Toxicity (caspase-3) MRC-5 (AID 659)
In short: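 Concentration-dependent caspase 3/7 activation is measured in human normal lung fibroblasts (MRC-5) following 16-hour treatment. AC50 values come from standard Hill-equation modeling of luminescence normalized to DMSO and 10 uM staurosporine.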

[10] = Cellular Toxicity (caspase-3) Mesangial (AID 660);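 also: cells exposed to compound for 16 h before the caspase read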
In short: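 Human renal glomerular mesangial cells (1000/well) were treated with compounds for 16 h at 37 °C in complete medium, then caspase 3/7 activity was read by Caspase-Glo luminescence. Data were normalized to DMSO and 100 uM tamoxifen; AC50 from Hill fits.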

[11] = Cellular Toxicity (caspase-3) H-4-II-E (AID 663);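 also: cells exposed to compound for 16 hr before readout; 0% = DMSO basal and 100% = 100 µM tamoxifen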
In short: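 Apoptosis induction is scored as increased luminescence from caspase 3/7 substrate cleavage in rat hepatoma H-4-II-E cells exposed to compound for 16 hr. Activity is scaled between DMSO and 100 uM tamoxifen.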

[12] = Cellular Toxicity (caspase-3) N2a (AID 665); conditions: N2a cells, luminescence, normalized: DMSO 0%, 10 µM staurosporine 100%; at 92.2 µM (top of the series);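 also: compound exposure lasted 16 h at 37 °C before readout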
In short: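 Mouse N2a neuroblastoma cells (1500/well) were treated with compounds for 16 h at 37 °C, then caspase-3/7 activity was read by Caspase-Glo luminescence after 1 h at room temperature. Data were normalized to DMSO and 10 uM staurosporine; AC50 from Hill fits.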

[13] = Cellular Toxicity (caspase-3) NIH 3T3 (AID 666);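 also: 0% = DMSO basal and 100% = 100 µM tamoxifen stimulation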
In short: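 Mouse NIH 3T3 fibroblasts (1000 cells/well) were treated with compound for 16 hr at 37°C in complete medium; caspase-3/7 activity was read by Caspase-Glo luminescence. Normalized to DMSO and 100 uM tamoxifen; AC50 from Hill fits.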

[14] = Cellular Toxicity (caspase-3) Renal Proximal Tubule (AID 667); conditions: renal proximal tubule cells, at 91.7 µM (top of the series);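 also: cells exposed to compound for 16 hours at 37 °C before detection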
In short: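 Caspase-Glo 3/7 read-out, rat primary kidney proximal tubule cells. Compound exposure 16 h, 37 °C; detection after 1 h at RT. Activity scaled to DMSO and 10 uM staurosporine.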

[15] = MultiTox-Fluor Cytotoxicity Assay - LYMP1-002 - Live Cells (AID 955); also: % is scaled to controls: 0 for no effect and ±100 for the full control effect
In short: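 Human lymphoblastoid LYMP1-002 cells, 2500/well in complete medium, rested 5 hr at 37 C, then exposed to compounds for 16 hr at 37 C. Live-cell protease cleavage of GF-AFC read by fluorescence (Ex/Em 405/510) after 60 min at room temperature; AC50 from Hill fits.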

[16] = qHTS Assay for Identification of Small Molecule Inducers of Hypoxia Response (AID 2120; active = well fitted curve in the direction sought with a large enough effect in the signal ratio, with a control signal flat, not every such curve was filed as active; the % refers to the signal ratio; also: 0% is about no effect)
In short: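 HRE-beta-lactamase reporter in CellSensor HRE-bla ME-180 cells, 2500 cells/well in Opti-MEM with 0.5% dialyzed FBS; compounds tested as titration series, 17 h at 37 degrees C. CCF4 substrate 2.5 h at room temperature; AC50 from 460/530 nm ratio.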

[17] = molecular target: Tumor necrosis factor (Homo sapiens) (UniProt P01375); test: qHTS assay to identify small molecules that stimulate Tumor Necrosis Factor-alpha (TNF-alpha) secretion (AID 651757; active = well fitted curve in the direction sought with a large enough effect in the signal ratio; the % refers to the signal ratio; also: 0% is about no effect)
Chain of Tumor necrosis factor (Homo sapiens) (P01375 whole entry, looked up): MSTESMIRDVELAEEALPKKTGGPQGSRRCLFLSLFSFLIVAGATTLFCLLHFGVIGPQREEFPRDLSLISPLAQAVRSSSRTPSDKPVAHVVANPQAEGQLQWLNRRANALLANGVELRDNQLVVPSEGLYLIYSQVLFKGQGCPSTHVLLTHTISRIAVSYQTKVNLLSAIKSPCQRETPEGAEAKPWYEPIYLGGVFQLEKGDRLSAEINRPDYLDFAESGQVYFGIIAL
In short: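 THP-1 cells were exposed to compounds for 17 hrs at 37 C, after which secreted TNF-alpha was measured by homogeneous HTRF (TR-FRET) using cryptate- and XL665-labeled anti-TNF-alpha antibodies, read after 3 hr at room temperature.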

[18] = qHTS assay for small molecule agonists of the antioxidant response element (ARE) signaling pathway measured by Nrf2-dependant transcriptional activity - cell viability counter screen (AID 720653; active = well fitted curve in the direction sought with a large enough effect in the repeat runs; an effect the other way counts as inactive or inconclusive; also: % is scaled to controls: 0 for no effect and ±100 for the full control effect); conditions: ARE-bla HepG2 viability, CellTiter-Glo ATP luminescence, 16 h; active compounds read low
In short: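 Cytotoxicity counter screen: intracellular ATP quantified by CellTiter-Glo luminescence in the same ARE-bla HepG2 plates, after 16 h compound exposure and a 2 h beta-lactamase substrate step.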

[19] = molecular target: Cytochrome P450 2C9 (Homo sapiens) (UniProt P11712); test: qHTS Assay for Inhibitors and Substrates of Cytochrome P450 2C9 (AID 883); also: % is scaled to controls: 0 for no effect and ±100 for the full control effect; nearly all actives have a fitted effect of over 60% in size
Chain of Cytochrome P450 2C9 (Homo sapiens) (P11712 whole entry, looked up): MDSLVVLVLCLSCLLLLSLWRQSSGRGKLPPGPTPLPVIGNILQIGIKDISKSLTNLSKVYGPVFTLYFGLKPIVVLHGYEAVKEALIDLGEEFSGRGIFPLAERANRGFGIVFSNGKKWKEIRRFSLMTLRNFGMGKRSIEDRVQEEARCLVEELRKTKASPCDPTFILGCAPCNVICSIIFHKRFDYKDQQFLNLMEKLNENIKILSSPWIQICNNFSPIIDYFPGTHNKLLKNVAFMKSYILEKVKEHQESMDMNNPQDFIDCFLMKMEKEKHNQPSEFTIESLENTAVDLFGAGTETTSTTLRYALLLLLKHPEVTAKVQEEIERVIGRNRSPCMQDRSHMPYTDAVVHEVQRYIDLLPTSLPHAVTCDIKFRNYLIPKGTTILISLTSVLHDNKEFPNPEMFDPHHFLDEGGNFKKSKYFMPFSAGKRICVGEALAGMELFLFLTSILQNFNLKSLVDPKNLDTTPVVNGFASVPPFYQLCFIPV
In short: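 Luminescent read-out of deoxyluciferin hydroxylation, normalized to 57uM sulphaphenazole (AC100). Reaction: 10nM enzyme, 100uM Luciferin-H (equal to KM), 25mM KPO4, 10 min compound preincubation, then 60 min with NADPH regeneration, both at 37C.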

[20] = molecular target: Cytochrome P450 2C19 (Homo sapiens) (UniProt P33261); test: qHTS Assay for Inhibitors and Substrates of Cytochrome P450 2C19 (AID 899); also: % is scaled to controls: 0 for no effect and ±100 for the full control effect; nearly all actives have a fitted effect of over 60% in size
Chain of Cytochrome P450 2C19 (Homo sapiens) (P33261 whole entry, looked up): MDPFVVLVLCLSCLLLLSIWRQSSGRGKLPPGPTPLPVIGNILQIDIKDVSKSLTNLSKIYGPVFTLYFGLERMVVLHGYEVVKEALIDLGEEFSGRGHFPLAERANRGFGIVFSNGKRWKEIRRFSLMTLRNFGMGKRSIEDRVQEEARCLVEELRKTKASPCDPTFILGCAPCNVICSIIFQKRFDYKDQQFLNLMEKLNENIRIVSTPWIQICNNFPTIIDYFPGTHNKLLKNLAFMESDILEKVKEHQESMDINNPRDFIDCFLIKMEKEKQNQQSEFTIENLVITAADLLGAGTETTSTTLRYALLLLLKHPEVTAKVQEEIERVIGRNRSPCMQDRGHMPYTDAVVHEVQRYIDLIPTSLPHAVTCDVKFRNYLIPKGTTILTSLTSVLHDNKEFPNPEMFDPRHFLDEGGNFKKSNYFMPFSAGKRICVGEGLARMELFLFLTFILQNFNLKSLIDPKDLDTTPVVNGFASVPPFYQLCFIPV
In short: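 Luminescence readout of luciferin formed from 10uM Luciferin-H EGE (KM level) by 5 nM CYP2C19 in 50mM KPO4. 60 min NADPH-driven reaction at 37C after 10 min compound preincubation; data scaled to 57uM ketoconazole inhibition.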

[21] = primary cells of rat origin unless noted
[22] = primary cells freshly taken from rat, solvent-only wells 0%, staurosporine 100% unless noted

O=C(O)COc1ccc(Cl)cc1Cl
inactive: Potency [1] > 92 µM | activity change, negative = cytotoxicity [2] -11.4% and -12.3% | Potency [3] | activity change, negative = cytotoxicity [4] -12.8% | activity change, negative = cytotoxicity ([4]; primary cells of rat origin) -15.7% | outcome [5] | outcome [6] | outcome [7] | outcome [8] | outcome [9] | outcome [10] | outcome [11] | caspase-3 activation [12] -2.05% and -1.8% | outcome [13] | caspase-3 activation [14] 4.86% | caspase-3 activation ([14]; primary cells freshly taken from rat, solvent-only wells 0%, staurosporine 100%) 3.32% | outcome [15] | outcome [16] | outcome [17] | max response [18] -0.488% [middle of 4 runs]

CNC(=O)O/N=C/C(C)(C)SC
inactive: Potency [1] > 92 µM | activity change, negative = cytotoxicity [2] -9.42% | Potency [3] | activity change, negative = cytotoxicity [4, 21] -3.02% [at 91.7 µM] | outcome [5] | outcome [6] | outcome [7] | outcome [8] | outcome [9] | outcome [10] | outcome [11] | caspase-3 activation [12] -2.85% | outcome [13] | caspase-3 activation [14, 22] -0.514% [at 91.7 µM] | outcome [15] | outcome [16] | outcome [17] | max response [18] 2.17% and 5.56%

N#Cc1cccc(NC(=O)N2CC[C@@]3(CCCN(C(=O)Oc4ccccc4)C3)C2)c1
inactive: Potency [19] | Potency [20]

C=CCc1ccc(OC)cc1
inactive: Potency [1] > 92 µM | activity change, negative = cytotoxicity [2] 3.06% | Potency [3] | activity change, negative = cytotoxicity [4, 21] -9.51% [at 91.7 µM] | outcome [5] | outcome [6] | outcome [7] | outcome [8] | outcome [9] | outcome [10] | outcome [11] | caspase-3 activation [12] 0.258% | outcome [13] | caspase-3 activation [14, 22] 1.25% [at 91.7 µM] | outcome [15] | outcome [16] | outcome [17] | max response [18] 2.85%
